# Rows were chosen to be rich in hits. Some 3.5% of all compounds tested hit in one or more screens of this group.
# GPR151 ag – activators of human GPR151 | actives 1% (n = 650,000) | PathHunter beta-arrestin GPR151 cells, luminescence | activation, % at 11.2 µM; in the data active means activation above about 4.9%;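 further: 0% = median of compound wells and 100% = cells with positive control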
# Target sequence (Q8TDV0 whole entry, looked up): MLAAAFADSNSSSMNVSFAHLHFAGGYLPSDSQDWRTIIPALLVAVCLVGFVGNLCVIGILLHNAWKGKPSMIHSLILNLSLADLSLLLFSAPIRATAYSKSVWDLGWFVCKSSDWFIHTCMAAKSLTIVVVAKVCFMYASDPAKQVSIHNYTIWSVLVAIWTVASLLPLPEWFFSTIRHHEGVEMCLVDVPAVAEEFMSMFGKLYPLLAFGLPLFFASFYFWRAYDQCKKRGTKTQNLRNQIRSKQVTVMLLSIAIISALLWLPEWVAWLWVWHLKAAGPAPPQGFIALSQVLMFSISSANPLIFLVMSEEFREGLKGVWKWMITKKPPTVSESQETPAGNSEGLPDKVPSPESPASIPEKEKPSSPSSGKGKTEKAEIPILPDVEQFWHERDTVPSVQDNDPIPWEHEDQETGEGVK
# MITF inh – inhibitors of human MITF. AID 1259374. O75030. inhibition, % at 2.6 µM. actives 0.91% (n = 650,000). AlphaScreen MITF homodimerization, bead proximity signal; in the data active means inhibition above about 50%;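 further: 0% = vehicle wells with protein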
# TEAD-YAP block – TEAD-YAP interaction inhibition; HEK-TIYL cells, TEAD-Gal4/YAP UAS-luciferase luminescence; inhibition, % at 9.12 µM; actives 1.4% (n = 640,000); AID 1259422; in the data active means inhibition above about 32%;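 further: 0% = median of test compound wells and 100% = reference inhibitor wells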
# FBW7 activator – activators of human E3 ligase FBW7. AlphaScreen FBW7–phospho-cyclin E peptide binding, activator screen. normalized activity (activation), % at 26.1 µM. actives 0.13% (n = 650,000); in the data active means normalized activity above about 1.9%;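 further: purified mutant Fbw7 with reduced substrate affinity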
# GPR151 conf act – confirmation of human GPR151 activators; shares compounds with GPR151 ag; GPR151 PathHunter beta-arrestin cells, luminescence, 90 min; % of EA-reagent control over plate median; activation, % at 11.2 µM; 6,700 tested, under 10 active; AID 1508609;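 active means mean percent activation across replicates above the confirmation screen cutoff of 4.91%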
# GPR119 ag – counter-screen for GPR151 activators: effect on human GPR119. activation, % at 11.2 µM. shares compounds with GPR151 ag. GPR119 PathHunter beta-arrestin cells, luminescence, 90 min; 0 = compound-well median, 100 = enzyme-acceptor control. actives 0.3% (n = 6,700);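 active means mean percent activation in the counterscreen above 29.09%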;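 further: counterscreen on off-target GPR119 to flag nonselective hits from the GPR151 activator screen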
# Numbers without * were called inactive; nt = no result shown; ! = repeats disagree.
SMILES,GPR151 ag,MITF inh,TEAD-YAP block,FBW7 activator,GPR151 conf act,GPR119 ag
C/C(=N\NC(=O)c1cccc(Cl)c1)C1CC1,8.9*,19,-54,0,2,14
CC(=O)Nc1ccccc1NC(=O)COc1ccccc1,-2,-1,2,0,nt,nt
COc1ccccc1C(=O)N1CCN(C(=O)c2cccnc2)CC1,2,0,1,0,nt,nt
CC(=O)Nc1cnc2cnc(-c3ccc(C(C)C)cc3)cn12,5.2*,15,9,0,-1,-4
COc1ccc(-c2cc(C(=O)N(C)Cc3ccccc3)on2)cc1OC,5.9*,-5,-10,0,0,0
COc1ccc(NC(=O)c2sc3nc4c(cc3c2N)C(=O)CCC4)c(OC)c1,1,13,15,0,nt,nt
Cc1cnc(Nc2ccncn2)nc1NC1CC1,5.7*,-6,3,0,1,0
Cc1ccn2cc(-c3cccc(NC(=O)/C=C\C(=O)O)c3)nc2c1,-3,11,-27,0,nt,nt
CCOc1ccc(/C(O)=C2/C(=O)C(=O)N(CCN(CC)CC)C2c2ccc(Cl)cc2)cc1C (configuration not stated),-1,1,7,0,nt,nt
O=C(CN(C(=O)CCC(=O)Nc1nccs1)c1cccc(F)c1)NCC1CCCO1 (configuration not stated),9.2*,11,-5,1,1,0
Brc1ccc2ncnc(N3CCCCCC3)c2c1,3,19,14,0,nt,nt
CCOc1ccc(CSC2=NCCN2)cc1[N+](=O)[O-],0,10,-5,-1,nt,nt
O=C(NCCCSc1ccc(Br)cc1)Nc1ncccn1,5.2*,8,10,0,1,7
COc1cc(/C=c2\sc3nc(=O)c(C)nn3c2=O)ccc1OC(C)=O,14*,4,3,0,0,-1
CC(=O)NC(c1ccco1)c1cc(Cl)c2cccnc2c1O (configuration not stated),15*,76*,32,0,0,-8
CNS(=O)(=O)c1cccc(C(=O)OCC(=O)c2cc(C)n(Cc3ccco3)c2C)c1,-1,-5,-27,1,nt,nt
COc1ccc(CCNc2cc(C)nc(NC3CCC(O)CC3)n2)cc1 (configuration not stated),6.8*,0,18,0,-1,-9
O=C(O)CCC(C(=O)O)N1C(=O)/C(=C/c2ccccc2)SC1=S (configuration not stated),-2,3,6,0,nt,nt
O=C1NC(c2cccnc2)C(C(=O)c2cccs2)=C1O (configuration not stated),6.1*,27,0,0,-1,-12
COc1ccc(-c2nnc(SCC(=O)Nc3ccc(F)c(Cl)c3)o2)cc1,5.0*,-4,-46,0,0,-8
COc1ccc(CCNC(=O)CCc2nc3cccnc3n2-c2ccccc2)c(OC)c1,5.1*,-1,4,0,0,0
CCOc1cnc(C(=O)NNC(=O)c2ccc(S(=O)(=O)N(C)C)cc2)o1,6.0*,-6,1,0,0,-4
CN(C)C(NC(=O)Cc1ccccc1)C(Cl)(Cl)Cl (configuration not stated),6.0*,27,-3,0,-1,-8
COc1ccc(NC(=O)c2sc3nc4c(cc3c2N)C(=O)CCC4)cc1,10*,5,5,0,1,12
Cc1ccc(OCCOCCOc2ccc(/C=C3\SC(N)=NC3=O)cc2)cc1,0,3,0,0,nt,nt
SMILES,GPR151 ag,MITF inh,TEAD-YAP block,FBW7 activator,GPR151 conf act,GPR119 ag
O=C(CSc1ccc(-c2ccco2)nn1)Nc1cccc(Cl)c1Cl,-1,-1,-7,0,nt,nt
CC1CN(c2nc3c(c(=O)[nH]2)CCN(Cc2c(O)ccc4ccccc24)C3)CC(C)O1 (configuration not stated),5.2*,9,4,0,1,1
Cc1ccc(C(=O)O)cc1N1C(=O)c2ccc(Oc3ccc([N+](=O)[O-])cc3)cc2C1=O,6.8*,-11,0,0,0,2
COc1ccc(N(CCCN2C(=O)c3cccc4cccc(c34)C2=O)C(=O)c2ccc([N+](=O)[O-])cc2Cl)cc1,12*,-4,5,0,0,0
COc1cc(C(=O)Nc2cc(C(=O)N3CCN(c4ccccc4)CC3)ccc2N2CC3CC(C2)c2cccc(=O)n2C3)cc(OC)c1OC (configuration not stated),5.5*,12,6,0,-1,3
CCOc1ccccc1N1CCN(C(C)C(=O)Nc2ccc(NC(C)=O)cc2)CC1 (configuration not stated),-3,1,3,0,nt,nt
COCCN(C(=O)Cc1ccc(F)cc1)C1CCN(Cc2ccncc2)CC1,6.6*,8,2,0,-1,-14
O=C1N/C(=C/c2ccc3c(c2)OCO3)C(=O)N1c1cccc(Cl)c1,0,16,2,0,nt,nt
COc1ccc(C23CC4CC(CC(C4)C2)C3)cc1[N+](=O)[O-],0,0,-1,0,nt,nt
CCCNc1nc(SC)nc2c1cnn2CCNC(=O)c1ccc(F)cc1,0,1,5,0,nt,nt
Cc1cc(Cl)ccc1N(CC(=O)NCC1CCCO1)S(C)(=O)=O (configuration not stated),0,3,4,0,nt,nt
CCOC(=O)c1cccc2c3c([nH]c12)C(C(=O)OCC)CCC3 (configuration not stated),5.0*,-9,-4,0,0,-6
Cc1ccc(NC(=O)NC23CC4CC(CC(C4)C2)C3)cc1NC(=O)NC12CC3CC(CC(C3)C1)C2,0,1,0,0,nt,nt
CCOC(=O)C1=C(C)OC(N)=C(C#N)C1c1ccc(OC)c(OCC)c1 (configuration not stated),5.2*,-22,1,0,0,10
COc1ccc2c(c1)[C@@H]1C=CC[C@@H]1[C@H](c1ccc(C(=O)O)cc1)N2,-1,24,-6,0,nt,nt
O=S(=O)(/C=C/c1ccccc1)N1CCC(CO)(Cc2cccc(C(F)(F)F)c2)CC1,0,6,-14,0,nt,nt
COc1ccc(-n2nnc(-c3nc(-c4ccc(Cl)cc4)no3)c2N)cc1,-2,-18,-3,0,nt,nt
COc1ccc(/C(C)=N/Nc2nn[nH]n2)c(OC)c1,-1,17,-3,0,nt,nt

# Compound activity from PubChem.
